Inconclusive results are not listed. A call without a number means that no potency is given here. Active and inactive are the calls of the source. Calls follow the shape of the full dose curve.
Assay: qHTS assay to identify small molecule antagonists of the sonic hedgehog signaling (Shh) pathway (AID 1259369); also: nearly all actives have a fitted effect of over 45% in size
Conditions: NIH/3T3 Gli1-Luc reporter, Shh antagonist, luminescence 24 h; series mostly up to 92.4 µM
Summary of the method: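 Screening used 3T3Gli1-Luc cells at 2,000 per well, compounds delivered in DMSO, and conditioned medium as agonist stimulus; plates incubated 24hr at 37 C and 5% CO2 before a 30min luciferase step.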
With `CC(=O)N(c1onc(C)c1C)S(=O)(=O)c1ccc(N)cc1` the Potency was “inactive”.
With `CC1(C)C(=O)N(Br)C(=O)N1Cl` the Potency was “inactive”.
With `O=C(/C=C/c1ccccc1)OCCCc1ccccc1` the Potency was “inactive”.
With `CCCOC(=O)c1ccc(C(=O)OCCC)nc1` the Potency was “inactive”.
In the case of `Cc1ccc(/C=N/n2c(-c3ccccc3)csc2=S)cc1`, the Potency is reported as “inactive”.
In the case of `CC1(C)O[C@@H]2C[C@H]3[C@@H]4CCC5=CC(=O)C=C[C@]5(C)[C@H]4[C@@H](O)C[C@]3(C)[C@]2(C(=O)CO)O1`, the Potency is reported as “inactive”.
With `O=C(Nc1ccccc1)Nc1ccccc1` the Potency was “inactive”.
With `O=C1NCCN1` the Potency was “inactive”.
For `CCCC(=O)O[C@]1(C(=O)COC(=O)CC)CC[C@H]2[C@@H]3CCC4=CC(=O)CC[C@]4(C)[C@H]3[C@@H](O)C[C@@]21C`, the activity change, negative = inhibition was -24.8% [at 19 µM] (inactive).
In the case of `O=C(O)c1ccc(CO)o1`, the Potency is reported as “inactive”.
In the case of `CCCCN(CCCC)CCCOC(=O)c1ccc(N)cc1`, the Potency is reported as “inactive”.
For `CCOC(=O)c1ccccc1C`, the Potency was “inactive”.
With `CCCCCCOC(=O)C(C)C` the Potency was “inactive”.
For `CC1=C(C=O)C(C)(C)CCC1`, the Potency was “inactive”.
In the case of `CC(=O)OCC(=O)[C@@]12OC(C)(C)O[C@@H]1C[C@H]1[C@@H]3C[C@H](F)C4=CC(=O)C=C[C@]4(C)[C@@]3(F)[C@@H](O)C[C@@]12C`, the Potency is reported as “inactive”.
In the case of `CC1CC(O)CC(C)(C)C1` (centres undefined), the Potency is reported as “inactive”.
For `CN1CCCN=C1/C=C/c1cccs1`, the Potency was “inactive”.
With `Cc1cc(OI)c(C(C)C)cc1-c1cc(C(C)C)c(OI)cc1C` the Potency was “inactive”.
In the case of `NCC1CCCC(CN)C1` (centres undefined), the Potency is reported as “inactive”.

— PubChem BioAssay (Tox21)
